Targets with a hit are over-represented here; the source holds about 8,800 in all. About 0.5% of all pairs of compound and target were hits.
Columns and labels:
Assay in all cases: log2 fold change, soluble protein after heating vs DMSO (PISA); higher = thermal stabilisation; K562 lysate, 10 uM; active = over 0.2 and 3.5 SD of the protein, either way, in both replicates (recomputed)
[1] = compound: CN1CC[C@H](c2c(O)cc(O)c3c(=O)cc(-c4ccccc4Cl)oc23)[C@H](O)C1 [alvocidib]
How it was run: (§1)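 Quantification was by TMTpro 16plex LC-MS/MS with equalised channel sums, applied to the supernatant after 21,000xg for 90 min. Samples were crude K562 extract at 1 mg/mL protein in PBS pH 7.4 with 1 mM MgCl2, treated with 10 μM compound for 30 min, heated for 3 min across 48°C-58°C, pooled and brought to 0.5% NP-40 at 4°C. Values are log-two fold changes in thermal stability relative to solvent controls, from duplicates.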

[2] = compound: CN1CCc2c(c3ccccc3n2Cc2ccc(C(=O)NO)cc2)C1 [Tubastatin A]
How it was run: as §1

[3] = compound: CNC(=O)C1=CC=CC=C1NC2=NC(=NC=C2Cl)NC3=C(C=C(C=C3)N4CCOCC4)OC
How it was run: as §1

[4] = compound: CNC(=O)c1ccc(Nc2ncc(C(F)(F)F)c(NCc3nccnc3N(C)S(C)(=O)=O)n2)cc1 [defactinib]
How it was run: as §1

[5] = compound: CNc1nc(-c2ccc3c(N)n[nH]c3c2)cc(N2C[C@@H](C(=O)NC3CCCCC3)CC[C@H]2C)n1
How it was run: as §1

[6] = compound: COC(=O)N[C@@H](C)CNc1nccc(-c2cn(C(C)C)nc2-c2cc(Cl)cc(NS(C)(=O)=O)c2F)n1 [encorafenib]
How it was run: as §1

[7] = compound: COC(=O)[C@H](CCSC)NC(=O)C1=C(C=C(C=C1)NC[C@H](CS)N)C2=CC=CC=C2
How it was run: as §1

[8] = compound: COc1cc(Nc2ncc3c(n2)-c2ccc(Cl)cc2C(c2c(F)cccc2OC)=NC3)ccc1C(=O)O [alisertib]
How it was run: as §1

[9] = compound: COc1cc2nc(-c3cc(F)ccc3O)nc(N[C@@H]3CNC[C@H]3C(C)(C)O)c2cc1OC
How it was run: as §1

[10] = compound: COc1cc2ncnc(Nc3ccc(F)c(Cl)c3)c2cc1OCCCN1CCOCC1 [gefitinib]
How it was run: as §1

Measured: log2 fold change

CLASP1 (UniProt Q7Z460)
inactive: [1] -0.057 | [2] -0.032 | [3] -0.005 | [4] -0.037 | [5] -0.006 | [6] 0.058 | [7] 0.009 | [8] 0.036 | [9] -0.001 | [10] 0.018

CLPTM1L (UniProt Q96KA5)
inactive: [1] 0.001 | [2] -0.064 | [3] -0.131 | [4] 0.015 | [5] -0.204 | [6] 0.021 | [7] -0.029 | [8] 0.054 | [9] -0.097 | [10] 0.011

DHRS3 (UniProt O75911)
UniProt O75911, sequence (O75911 whole entry, looked up): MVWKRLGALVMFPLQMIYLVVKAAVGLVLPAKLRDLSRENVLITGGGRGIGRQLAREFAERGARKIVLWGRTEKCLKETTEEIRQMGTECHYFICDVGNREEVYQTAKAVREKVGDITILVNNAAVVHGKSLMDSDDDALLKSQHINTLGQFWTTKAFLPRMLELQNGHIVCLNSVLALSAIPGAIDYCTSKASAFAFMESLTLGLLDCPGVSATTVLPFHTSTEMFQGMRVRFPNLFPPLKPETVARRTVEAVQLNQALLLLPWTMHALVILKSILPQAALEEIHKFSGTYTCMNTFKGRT
inactive: [1] -0.013 | [2] 0.105 | [3] 0.043 | [4] -0.006 | [5] 0.085 | [6] -0.044 | [7] 0.151 | [8] -0.006 | [9] -0.011 | [10] 0.071

CHURC1 isoform 2 (UniProt Q8WUH1)
inactive: [1] 0.002 | [2] 0.002 | [3] 0 | [4] 0.051 | [5] 0.024 | [6] -0.068 | [7] -0.005 | [8] 0.013 | [9] -0.145 | [10] -0.025

DIAPH3 (UniProt Q9NSV4)
inactive: [1] 0.041 | [2] -0.195 | [3] 0.004 | [4] -0.024 | [5] -0.027 | [6] 0.118 | [7] 0.085 | [8] 0.056 | [9] -0.015 | [10] 0.06

DDA1 (UniProt Q9BW61)
inactive: [1] 0.024 | [2] -0.002 | [3] 0.015 | [4] -0.004 | [5] 0.031 | [6] 0.013 | [7] 0.021 | [8] -0.024 | [9] -0.003 | [10] -0.034

CLCN3 (UniProt P51790)
inactive: [1] -0.03 | [2] -0.012 | [3] -0.042 | [4] -0.024 | [5] -0.194 | [6] 0.05 | [7] 0.003 | [8] 0.005 | [9] -0.043 | [10] 0.029

CYP51A1 (UniProt Q16850)
inactive: [1] -0.017 | [2] 0.007 | [3] 0.005 | [4] -0.001 | [5] 0.023 | [6] -0.019 | [7] 0.09 | [8] 0.019 | [9] 0.053 | [10] 0

CNDP2 (UniProt Q96KP4)
UniProt Q96KP4, sequence (Q96KP4 whole entry, looked up): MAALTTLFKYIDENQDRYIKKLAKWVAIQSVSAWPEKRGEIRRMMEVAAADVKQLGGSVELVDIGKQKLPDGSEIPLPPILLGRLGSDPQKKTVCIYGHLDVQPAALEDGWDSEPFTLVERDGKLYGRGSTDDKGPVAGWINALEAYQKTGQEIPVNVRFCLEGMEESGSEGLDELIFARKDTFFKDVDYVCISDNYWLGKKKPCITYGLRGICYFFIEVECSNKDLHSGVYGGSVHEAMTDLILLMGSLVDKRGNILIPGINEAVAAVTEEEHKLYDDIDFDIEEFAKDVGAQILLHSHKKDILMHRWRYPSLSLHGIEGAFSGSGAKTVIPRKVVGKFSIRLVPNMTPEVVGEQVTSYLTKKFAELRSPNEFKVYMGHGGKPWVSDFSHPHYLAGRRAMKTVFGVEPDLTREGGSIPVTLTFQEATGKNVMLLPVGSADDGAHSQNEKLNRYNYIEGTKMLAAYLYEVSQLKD
inactive: [1] -0.11 | [2] 0.039 | [3] 0.003 | [4] 0.005 | [5] 0.1 | [6] -0.02 | [7] 0.002 | [8] -0.031 | [9] 0.047 | [10] 0.013

COQ9 (UniProt O75208)
inactive: [1] 0.002 | [2] -0.041 | [3] -0.035 | [4] 0.023 | [5] 0.136 | [6] -0.021 | [7] 0.024 | [8] 0.026 | [9] 0.025 | [10] -0.012

DOCK10 (UniProt Q96BY6)
inactive: [1] -0.354 | [2] -0.028 | [3] 0.208 | [4] 0.133 | [5] 0.046 | [6] 0.067 | [7] -0.002 | [8] 0.05 | [9] -0.042 | [10] 0.084

CYP24A1 (UniProt Q07973)
inactive: [1] -0.258 | [2] 0.163 | [3] -0.021 | [4] -0.158 | [5] 0.226 | [6] 0.011 | [7] 0.043 | [8] 0.049 | [9] 0.13 | [10] -0.05

DLGAP5 (UniProt Q15398)
inactive: [1] -0.007 | [2] -0.021 | [3] 0.01 | [4] 0.004 | [5] -0.004 | [6] 0.024 | [7] 0 | [8] -0.016 | [9] -0.02 | [10] -0.001

DHCR7 (UniProt Q9UBM7)
UniProt Q9UBM7, sequence (Q9UBM7 whole entry, looked up): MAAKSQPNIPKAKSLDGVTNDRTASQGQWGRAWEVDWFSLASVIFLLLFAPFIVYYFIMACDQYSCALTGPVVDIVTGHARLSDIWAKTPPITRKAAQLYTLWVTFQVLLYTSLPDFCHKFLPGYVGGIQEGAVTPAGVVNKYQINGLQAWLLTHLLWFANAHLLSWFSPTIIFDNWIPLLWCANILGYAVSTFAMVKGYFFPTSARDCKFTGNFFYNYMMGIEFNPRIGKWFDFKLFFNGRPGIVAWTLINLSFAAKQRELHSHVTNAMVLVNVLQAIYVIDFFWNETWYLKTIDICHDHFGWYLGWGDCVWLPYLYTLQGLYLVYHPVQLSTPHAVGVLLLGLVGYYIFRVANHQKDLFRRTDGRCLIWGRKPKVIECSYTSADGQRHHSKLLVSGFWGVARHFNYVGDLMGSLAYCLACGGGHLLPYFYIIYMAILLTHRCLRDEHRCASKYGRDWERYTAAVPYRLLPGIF
inactive: [1] -0.008 | [2] -0.038 | [3] -0.008 | [4] 0.016 | [5] -0.031 | [6] 0.019 | [7] 0.037 | [8] 0.029 | [9] -0.008 | [10] -0.035

DES (UniProt P17661)
inactive: [1] -0.144 | [2] 0.091 | [3] -0.023 | [4] -0.056 | [5] 0.26 | [6] 0 | [7] -0.029 | [8] -0.017 | [9] 0.117 | [10] 0.04

DNAJC1 (UniProt Q96KC8)
inactive: [1] 0.016 | [2] -0.053 | [3] 0.013 | [4] 0.06 | [5] -0.059 | [6] 0.056 | [7] -0.257 | [8] 0.038 | [9] -0.104 | [10] 0.041

CLIC2 (UniProt O15247)
inactive: [1] 0.002 | [2] -0.002 | [3] 0.034 | [4] 0.03 | [5] 0.024 | [6] -0.016 | [7] 0.018 | [8] 0.02 | [9] -0.014 | [10] -0.038

CSTB (UniProt P04080)
inactive: [1] -0.051 | [2] 0.089 | [3] -0.023 | [4] 0.069 | [5] 0.011 | [6] 0.025 | [7] -0.011 | [8] 0.023 | [9] -0.042 | [10] -0.143

DLD (UniProt P09622)
inactive: [1] -0.024 | [2] 0.041 | [3] 0.03 | [4] -0.02 | [5] 0.046 | [6] -0.014 | [7] -0.13 | [8] 0 | [9] 0.008 | [10] -0.055

CHEK1 (UniProt O14757)
inactive: [1] 0.01 | [2] 0.072 | [3] -0.063 | [4] -0.021 | [5] -0.002 | [6] 0.002 | [7] -0.008 | [8] 0.008 | [9] -0.178 | [10] 0.013

DCP2 (UniProt Q8IU60)
inactive: [1] 0.023 | [2] -0.195 | [3] -0.013 | [4] -0.045 | [5] 0 | [6] 0 | [7] -0.117 | [8] -0.02 | [9] 0 | [10] 0.041

CMPK2 (UniProt Q5EBM0)
inactive: [1] -0.046 | [2] 0.005 | [3] 0.018 | [4] 0.027 | [5] -0.006 | [6] 0.01 | [7] 0.028 | [8] -0.026 | [9] 0.018 | [10] -0.022

DERA (UniProt Q9Y315)
inactive: [1] 0.121 | [2] 0.018 | [3] 0.033 | [4] -0.003 | [5] 0.085 | [6] -0.005 | [7] -0.053 | [8] -0.059 | [9] -0.01 | [10] 0.087

DLG3 isoform 2 (UniProt Q92796)
UniProt Q92796, sequence (Q92796 whole entry, looked up): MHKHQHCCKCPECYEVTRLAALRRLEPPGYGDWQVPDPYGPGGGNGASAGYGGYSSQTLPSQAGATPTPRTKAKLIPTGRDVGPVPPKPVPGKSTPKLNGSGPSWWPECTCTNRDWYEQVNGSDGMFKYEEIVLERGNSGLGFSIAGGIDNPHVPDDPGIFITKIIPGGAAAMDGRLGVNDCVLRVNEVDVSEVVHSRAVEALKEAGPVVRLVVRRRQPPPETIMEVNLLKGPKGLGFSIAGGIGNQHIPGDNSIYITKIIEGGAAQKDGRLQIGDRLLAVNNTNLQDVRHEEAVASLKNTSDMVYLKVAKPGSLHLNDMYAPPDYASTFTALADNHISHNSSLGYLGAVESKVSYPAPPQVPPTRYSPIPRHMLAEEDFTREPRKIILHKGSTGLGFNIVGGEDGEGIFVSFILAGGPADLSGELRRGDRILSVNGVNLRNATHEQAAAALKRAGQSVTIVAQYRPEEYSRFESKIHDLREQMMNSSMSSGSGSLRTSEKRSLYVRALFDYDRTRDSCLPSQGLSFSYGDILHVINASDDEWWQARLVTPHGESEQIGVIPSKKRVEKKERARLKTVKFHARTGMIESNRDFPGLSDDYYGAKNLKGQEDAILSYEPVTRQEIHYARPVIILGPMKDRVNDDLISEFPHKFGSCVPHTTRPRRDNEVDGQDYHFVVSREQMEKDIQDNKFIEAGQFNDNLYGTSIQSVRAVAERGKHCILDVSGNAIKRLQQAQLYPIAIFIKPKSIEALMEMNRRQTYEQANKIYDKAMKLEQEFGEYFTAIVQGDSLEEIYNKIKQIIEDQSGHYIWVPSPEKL
inactive: [1] -0.136 | [2] 0 | [3] -0.026 | [4] 0.053 | [5] -0.01 | [6] -0.089 | [7] -0.082 | [8] 0.069 | [9] -0.055 | [10] -0.131

CSK (UniProt P41240)
UniProt P41240, sequence (P41240 whole entry, looked up): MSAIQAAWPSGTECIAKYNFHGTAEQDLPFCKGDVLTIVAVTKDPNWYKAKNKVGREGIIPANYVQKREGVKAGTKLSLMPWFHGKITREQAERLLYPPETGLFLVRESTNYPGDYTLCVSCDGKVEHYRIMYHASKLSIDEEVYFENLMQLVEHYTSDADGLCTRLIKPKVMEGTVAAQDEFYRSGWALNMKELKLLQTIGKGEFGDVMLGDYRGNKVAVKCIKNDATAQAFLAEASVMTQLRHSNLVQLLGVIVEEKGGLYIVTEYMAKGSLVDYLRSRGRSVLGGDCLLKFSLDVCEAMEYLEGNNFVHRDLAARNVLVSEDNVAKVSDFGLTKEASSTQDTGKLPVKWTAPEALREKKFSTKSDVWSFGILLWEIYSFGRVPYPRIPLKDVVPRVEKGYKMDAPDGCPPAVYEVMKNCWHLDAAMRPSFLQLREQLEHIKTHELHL
inactive: [1] 0.076 | [2] -0.088 | [3] 0.262 | [4] 0.068 | [5] -0.027 | [6] -0.026 | [7] -0.063 | [8] 0.072 | [9] -0.008 | [10] -0.01

CLCN3 isoform 2 (UniProt P51790)
inactive: [1] -0.02 | [2] 0.02 | [3] 0.024 | [4] -0.015 | [5] 0.033 | [6] 0.041 | [7] 0.022 | [8] -0.007 | [9] -0.002 | [10] 0.005

CWC22 (UniProt Q9HCG8)
UniProt Q9HCG8, sequence (Q9HCG8 whole entry, looked up): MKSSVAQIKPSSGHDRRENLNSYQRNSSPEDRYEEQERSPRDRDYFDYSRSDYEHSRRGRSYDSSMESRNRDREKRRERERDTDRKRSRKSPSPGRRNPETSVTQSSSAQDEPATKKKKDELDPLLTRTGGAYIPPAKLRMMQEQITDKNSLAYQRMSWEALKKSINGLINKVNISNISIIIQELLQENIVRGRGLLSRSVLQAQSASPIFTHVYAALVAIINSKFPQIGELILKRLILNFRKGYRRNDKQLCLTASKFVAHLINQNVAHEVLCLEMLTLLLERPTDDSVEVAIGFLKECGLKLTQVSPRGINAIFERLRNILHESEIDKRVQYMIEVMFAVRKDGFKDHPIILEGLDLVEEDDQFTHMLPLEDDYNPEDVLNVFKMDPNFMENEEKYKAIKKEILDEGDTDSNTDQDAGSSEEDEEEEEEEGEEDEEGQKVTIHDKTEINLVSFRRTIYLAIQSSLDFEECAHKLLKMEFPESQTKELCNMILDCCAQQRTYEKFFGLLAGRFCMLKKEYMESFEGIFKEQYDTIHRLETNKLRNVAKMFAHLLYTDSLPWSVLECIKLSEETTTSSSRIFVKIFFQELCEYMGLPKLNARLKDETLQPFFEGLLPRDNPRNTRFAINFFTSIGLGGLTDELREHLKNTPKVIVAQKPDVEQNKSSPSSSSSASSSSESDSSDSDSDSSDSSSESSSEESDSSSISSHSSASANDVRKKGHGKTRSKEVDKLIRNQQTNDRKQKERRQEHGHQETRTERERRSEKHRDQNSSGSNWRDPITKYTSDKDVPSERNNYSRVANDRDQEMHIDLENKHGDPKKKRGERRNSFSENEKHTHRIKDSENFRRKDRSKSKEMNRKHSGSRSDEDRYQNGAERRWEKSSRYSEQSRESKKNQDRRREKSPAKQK
inactive: [1] 0.112 | [2] -0.035 | [3] 0 | [4] -0.026 | [5] -0.036 | [6] 0.046 | [7] 0.093 | [8] -0.065 | [9] -0.058 | [10] -0.028

COMT (UniProt P21964)
UniProt P21964, sequence (P21964 whole entry, looked up): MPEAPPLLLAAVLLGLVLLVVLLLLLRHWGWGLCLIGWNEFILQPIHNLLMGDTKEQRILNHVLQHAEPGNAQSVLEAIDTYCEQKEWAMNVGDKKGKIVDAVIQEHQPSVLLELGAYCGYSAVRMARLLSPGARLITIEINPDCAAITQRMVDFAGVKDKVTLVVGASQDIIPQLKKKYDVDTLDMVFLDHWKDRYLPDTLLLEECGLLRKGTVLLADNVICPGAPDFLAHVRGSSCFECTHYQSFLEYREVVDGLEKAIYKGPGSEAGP
inactive: [1] 0.012 | [2] -0.162 | [3] -0.016 | [4] 0.016 | [5] -0.013 | [6] 0.028 | [7] 0.059 | [8] 0.022 | [9] 0.025 | [10] 0.013

COG3 (UniProt Q96JB2)
inactive: [1] -0.023 | [2] -0.09 | [3] 0.042 | [4] -0.016 | [5] -0.041 | [6] -0.013 | [7] -0.045 | [8] 0.032 | [9] -0.018 | [10] -0.026

DCTN1 (UniProt Q14203)
UniProt Q14203, sequence (Q14203 whole entry, looked up): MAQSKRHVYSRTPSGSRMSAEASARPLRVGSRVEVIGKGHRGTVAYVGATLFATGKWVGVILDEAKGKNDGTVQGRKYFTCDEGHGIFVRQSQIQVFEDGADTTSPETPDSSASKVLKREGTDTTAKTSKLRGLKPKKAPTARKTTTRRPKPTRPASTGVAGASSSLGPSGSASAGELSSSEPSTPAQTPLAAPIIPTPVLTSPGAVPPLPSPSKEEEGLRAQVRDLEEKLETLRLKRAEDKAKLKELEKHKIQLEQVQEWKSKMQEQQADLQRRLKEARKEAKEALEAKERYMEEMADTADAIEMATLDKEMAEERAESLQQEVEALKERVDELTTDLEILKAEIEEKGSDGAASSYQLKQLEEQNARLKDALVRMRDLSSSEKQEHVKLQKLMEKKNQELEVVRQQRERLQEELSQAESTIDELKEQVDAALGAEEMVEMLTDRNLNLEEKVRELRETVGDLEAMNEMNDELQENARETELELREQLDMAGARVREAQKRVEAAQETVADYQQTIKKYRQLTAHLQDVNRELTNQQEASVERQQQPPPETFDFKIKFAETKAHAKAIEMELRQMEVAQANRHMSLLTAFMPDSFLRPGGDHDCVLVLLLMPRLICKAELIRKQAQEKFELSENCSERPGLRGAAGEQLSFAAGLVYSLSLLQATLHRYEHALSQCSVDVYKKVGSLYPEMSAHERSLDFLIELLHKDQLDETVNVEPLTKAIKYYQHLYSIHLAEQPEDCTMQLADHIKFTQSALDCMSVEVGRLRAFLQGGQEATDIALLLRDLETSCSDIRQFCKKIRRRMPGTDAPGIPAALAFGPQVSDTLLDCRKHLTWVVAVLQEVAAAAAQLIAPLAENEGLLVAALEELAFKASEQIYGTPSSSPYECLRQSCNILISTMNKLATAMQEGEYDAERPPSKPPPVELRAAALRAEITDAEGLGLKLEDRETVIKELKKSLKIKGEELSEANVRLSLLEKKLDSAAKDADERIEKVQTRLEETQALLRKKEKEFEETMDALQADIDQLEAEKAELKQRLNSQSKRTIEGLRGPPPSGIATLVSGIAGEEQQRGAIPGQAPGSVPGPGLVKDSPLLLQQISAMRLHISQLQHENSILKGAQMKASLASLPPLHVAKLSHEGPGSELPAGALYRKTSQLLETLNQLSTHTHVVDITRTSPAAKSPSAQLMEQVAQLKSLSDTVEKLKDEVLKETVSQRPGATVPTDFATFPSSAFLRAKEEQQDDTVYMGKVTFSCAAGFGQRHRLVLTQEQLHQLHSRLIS
inactive: [1] 0.03 | [2] -0.048 | [3] 0.009 | [4] 0.008 | [5] -0.02 | [6] 0.008 | [7] 0.119 | [8] -0.019 | [9] 0.01 | [10] -0.002

Reference: the supplement of paper PMC10849652
